{"source": "PubChem BioAssay (NCATS)", "note": "Records with an inconclusive call do not appear. Entries that show only a call come without a potency. Calls of active or inactive are those of the source. Calls come from the whole dose curve; as a rule, active = well fitted inhibition curve with a large enough effect; inconclusive = small, poorly fitted or top-dose-only effect; inactive = flat fitted curve, though single readings scatter. Where a SMILES comes first, the peptide text is derived from it. [ ]: non-standard residue; d: D form. ξ: configuration not given here. ξLac(3-iPr) = CC(C)CC(O)C(=O)O; NMeV = CN[CH](C(=O)O)C(C)C; βAla = NCCC(=O)O", "data": [{"assay": "P-glycoprotein substrates identified in KB-8-5-11 adenocarcinoma cell line, qHTS therapeutic library screen (AID 1346987); note: nearly all actives have a fitted effect of over 65% in size", "conditions": "KB-8-5-11 (P-gp overexpressing) viability, CellTiter-Glo, 72 h; series mostly up to 44.5 µM", "in_short": "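Compounds are pinned in dose-response onto KB-8-5-11 cells (500 cells/well, colchicine-free medium) and left 72 h at 37 degree C. CellTiter-Glo luminescence then yields AC50 values.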", "values": [{"smiles": "COC(=O)C[C@H]1C(C)(C)[C@H](OC(=O)C(C)C)[C@@]2(O)C(=O)[C@]1(C)C1CC[C@]3(C)C(CC(=O)O[C@H]3c3ccoc3)[C@]13O[C@@H]32", "note": "(some centres not stated)", "Potency": "inactive"}, {"smiles": "CC1(C(=O)O)CCCC2(C)C3=CCC4CC3(CCC12)CC4CO", "note": "(configuration not stated)", "Potency": "inactive"}, {"smiles": "COc1ccc(C2(O)CCC(N3CC[C@@H](NC(=O)CNC(=O)c4cccc(C(F)(F)F)c4)C3)CC2)cn1", "note": "(some centres not stated)", "Potency": "inactive"}, {"smiles": "CC(C)CC1OC(=O)C2CCCN2C(=O)CCNC(=O)C(Cc2ccccc2)NC(=O)C(C(C)C)N(C)C(=O)C(C(C)C)N(C)C1=O", "note": "(configuration not stated) (cyclo([ξLac(3-iPr)][NMeV][NMeV]F[βAla]P); configuration not given here)", "Potency": "inactive"}, {"smiles": "COc1cc(C(=O)OC[C@H]2O[C@@H](Oc3ccccc3/C=C/C(=O)O)[C@H](O)[C@@H](O)[C@@H]2O)cc(OC)c1OC", "Potency": "inactive"}, {"smiles": "C=C1[C@H](OC(C)=O)[C@H]2[C@@H](OC(C)=O)[C@](C)(OC(C)=O)C[C@]2(OC(C)=O)C(=O)[C@H](C)/C=C/C(C)(C)C(=O)[C@H](OC(=O)C(C)CC)[C@H]1OC(C)=O", "note": "(some centres not stated)", "Potency": "inactive"}, {"smiles": "COC(=O)c1cc(OC)c(O[C@@H]2O[C@@H](C)[C@H](O)[C@@H](O)[C@H]2O)c(OC)c1", "Potency": "inactive"}, {"smiles": "CC(NC(=O)CCc1nc2ccccc2c(=O)[nH]1)c1ccccc1", "note": "(configuration not stated)", "Potency": "inactive"}, {"smiles": "OC[C@H]1O[C@@H](O[C@H]2[C@H](OCc3ccccc3)O[C@H](CO[C@@H]3OC[C@@H](O)[C@H](O)[C@H]3O)[C@@H](O)[C@@H]2O)[C@H](O)[C@@H](O)[C@@H]1O", "Potency": "inactive"}, {"smiles": "C=C[C@H]1C(O[C@@H]2O[C@H](CO)[C@@H](O)[C@H](O)[C@H]2O)OC=C2C(=O)N3CCc4c([nH]c5ccccc45)[C@H]3C[C@H]21", "note": "(some centres not stated)", "Potency": "inactive"}, {"smiles": "C=C1CC[C@H]2[C@@](C)(CCC(O)[C@@]2(C)CO)[C@@H]1CCC1=CCOC1=O", "note": "(some centres not stated)", "Potency": "inactive"}, {"smiles": "COC(=O)c1ccccc1O[C@@H]1O[C@H](CO)[C@@H](O)[C@H](O)[C@H]1O[C@@H]1O[C@@H](C)[C@H](O)[C@@H](O)[C@H]1O", "Potency": "inactive"}]}]}
